GPT2 inhibitor – GPT2 alanine aminotransferase inhibition. Q8TD30. Recombinant GPT2, coupled pyruvate oxidase/HRP Amplex Red fluorescence. Potency, µM (titrated, usually from 57.7 µM), without a hit: at the highest dose activity change, negative = inhibition, usual class: inhibitors. actives 0.25% (n = 100,000). AID 1671188; note: % is set by controls: 0 for no effect and ±100 for the full control effect; nearly all actives have a fitted effect of over 60% in size
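Fluorescence of coupled pyruvate oxidase/HRP/Amplex Red system (50uM Amplex, 30 min, dark) reports pyruvate formed by GPT2. Enzyme reaction: 10ng/uL GPT2, 2mM L-alanine, 250uM a-KG, 30 min room temperature, pH 7.5; 50uM AOA control.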
NIH3T3 tox – cytotoxic compounds in NIH 3T3 cells | NIH 3T3 viability, CellTiter-Glo ATP luminescence, 48-72 h | Potency, µM (top dose mostly 96.7 µM), inactives show at the top dose activity change, negative = cytotoxicity, most hits filed as inhibitors | actives 4.3% (n = 94,000); note: % is set by controls: 0 for no effect and ±100 for the full control effect; nearly all actives have a fitted effect of over 55% in size
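Cells were seeded at 400 per well, treated with pin-transferred compound, and kept 48 or 72 hr at 37 °C before CellTiter-Glo addition and luminescence imaging of cellular ATP.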
Luciferase inh – inhibitors of firefly (Photinus pyralis) luciferase. Potency, µM (series often up to 115 µM), most hits filed as inhibitors. P08659. actives 2.5% (n = 76,000). purified P. pyralis luciferase, luminescence, biochemical; note: % is set by controls: 0 for no effect and ±100 for the full control effect; nearly all actives have a fitted effect of over 65% in size
Target sequence (P08659 whole entry, looked up): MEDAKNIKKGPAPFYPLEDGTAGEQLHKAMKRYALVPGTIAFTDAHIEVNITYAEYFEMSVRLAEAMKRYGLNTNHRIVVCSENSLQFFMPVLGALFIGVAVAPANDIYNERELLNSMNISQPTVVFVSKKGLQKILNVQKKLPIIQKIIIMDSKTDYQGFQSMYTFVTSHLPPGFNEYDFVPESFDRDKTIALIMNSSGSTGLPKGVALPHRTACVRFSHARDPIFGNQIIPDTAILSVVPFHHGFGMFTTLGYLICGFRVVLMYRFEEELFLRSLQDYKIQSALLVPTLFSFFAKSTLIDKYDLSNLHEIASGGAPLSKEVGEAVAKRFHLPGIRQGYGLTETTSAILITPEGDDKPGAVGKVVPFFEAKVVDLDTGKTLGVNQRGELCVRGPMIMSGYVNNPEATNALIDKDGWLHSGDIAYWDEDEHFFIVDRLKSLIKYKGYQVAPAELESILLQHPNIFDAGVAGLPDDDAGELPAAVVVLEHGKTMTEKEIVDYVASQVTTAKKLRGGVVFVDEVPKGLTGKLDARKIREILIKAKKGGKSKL
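Luminescence read by CCD imager after adding enzyme (10nM final) to wells holding compound, titrated in qHTS. Substrates 10uM each D-luciferin and ATP; buffer 50mM Tris acetate pH 7.5, 10mM Mg acetate, Tween-20, BSA.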
HEK cytotox – cytotoxic compounds in HEK 293 cells; HEK 293 viability, ATP luminescence (CellTiter-Glo), 48-72 h; Potency, µM (highest dose often 115 µM), inactives show at the top dose activity change, negative = cytotoxicity, hits mostly inhibitors; actives 6.6% (n = 94,000); note: % is set by controls: 0 for no effect and ±100 for the full control effect; nearly all actives have a fitted effect of over 60% in size
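HEK 293 cells at 250 cells/well were exposed to compounds by pintool transfer for 48 or 72 hr at 37 degree Celsius, 5% CO2. Viability was read as ATP-coupled luminescence with CellTiter-Glo after 10 min at room temperature.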
hNpr1 antagonist – blocks ANP-stimulated signaling of human Npr1 receptor; P16066; HEK293 hNpr1 GloSensor cGMP, ANP-stimulated luminescence; Potency, µM (titrated, usually from 46.3 µM), for inactives: at the top dose activity change, negative = inhibition, usual class: inhibitors; actives 1.6% (n = 76,000); calls by dose curve; note: % is set by controls: 0 for no effect and ±100 for the full control effect; nearly all actives have a fitted effect of over 60% in size
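HEK293 cells stably expressing human Npr1 and cGMP GloSensor pGS-40F, loaded 2 h with 2% GloSensor reagent, given compound 30 min at room temperature. Luminescence read before and 20 min after 0.1 nM hNppA.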
NPR1 antag cnf – hNpr1 antagonism, confirmation assay. shares compounds with hNpr1 antagonist. actives 76% (n = 1,400). HEK293 hNpr1 cGMP GloSensor luminescence, ANP-stimulated. Potency, µM (series often up to 57.6 µM), inactives show top-dose activity change, negative = inhibition, hits mostly inhibitors; calls by dose curve; note: nearly all actives have a fitted effect of over 70% in size
Npr2 selectivity – hNpr2 antagonism, selectivity versus Npr1 | HEK293 hNpr2 GloSensor cGMP luminescence, CNP-stimulated | actives 67% (n = 1,400) | shares compounds with hNpr1 antagonist | Potency, µM (series often up to 57.6 µM), inactives show top-dose activity change, negative = inhibition, usual class: inhibitors; calls by dose curve; note: nearly all actives have a fitted effect of over 70% in size
FLuc counter – counter-screen for Npr1 antagonists: firefly luciferase inhibitors. actives 0.7% (n = 1,400). purified FLuc enzyme, luminescence, Km substrate. shares compounds with hNpr1 antagonist. Potency, µM (highest dose often 57.6 µM), without a hit: top-dose activity change, negative = inhibition, hits mostly inhibitors; note: 0% is about no effect
GloSensor cGMP – reduces cGMP signal in GloSensor control cells; actives 69% (n = 1,400); HEK293 GloSensor cGMP, SNP-stimulated, luminescence; Potency, µM (highest dose often 57.6 µM), inactives show top-dose activity change, negative = inhibition, actives largely listed as inhibitors; shares compounds with hNpr1 antagonist; calls by dose curve; note: % is set by controls: 0 for no effect and ±100 for the full control effect; nearly all actives have a fitted effect of over 70% in size
* = called active by the depositor; i = inactive; u = inconclusive; x = not tested or not shown; [ ] = remark or other dose. This is a sample that favours compounds with a hit; in the whole collection about 10% have one here. Unless noted, calls come from the whole dose curve; as a rule, active = well fitted curve in the direction sought with a large enough effect; inconclusive = small, poorly fitted or top-dose-only effect, or another doubt; inactive = no such curve, though single readings can be large; an effect the other way counts as inactive or inconclusive. Potency is the fitted concentration of half-maximal effect.

SMILES	GPT2 inhibitor	NIH3T3 tox	Luciferase inh	HEK cytotox	hNpr1 antagonist	NPR1 antag cnf	Npr2 selectivity	FLuc counter	GloSensor cGMP
CN(Cc1noc(C2CCCC2)n1)c1cc(C2CC(O)C2)ncn1 (configuration not stated)	5%[11.5 µM]	u	i	-44%	u	22µM*	u	1%	22µM*
COc1ccc(CN2CCCCC23Cc2ccccc2CNC3=O)c(OC)n1 (configuration not stated)	u	u	x	u	x	u	17µM*	-1%	4%
Cc1cc(-c2cc3c(nc2-c2ccccc2)nc(C(=O)NCCN(C)C)n3C)ccn1	-3%[88.5 µM]	u	i	-24%[172 µM]	5%[70.6 µM]	x	x	x	x
O=C(c1ccc(F)cc1Cl)N1CCC(Cc2nc(-c3ccc(F)cc3)no2)CC1	i	u	i	32µM*	3.2µM*	3.1µM*	3.1µM*	4%	3.1µM*
COCCOc1ccc2c(n1)CCN(C(=O)c1ccco1)C2	1%	4%	i	3%	7%	x	x	x	x
Nc1ncccc1CN1CCC2(CC1)COCCN2C(=O)OCc1ccccc1	i	u	i	u	7.9µM*	11µM*	11µM*	2%[86.2 µM]	11µM*
O=C(c1ccc(F)cc1F)N1CCC2(CC1)N=C(c1ccc(Cl)cc1)NO2	3%	u	i	u	14µM*	24µM*	24µM*	-4%	22µM*
COc1ccc(C2Cn3nnc(C(=O)N4CCN(C(=O)Cc5ccccc5C)CC4)c3CO2)cc1 (configuration not stated)	i	-13%	i	u	u	22µM*	22µM*	-2%	24µM*
COc1cccc(CNC(=O)CNC(=O)c2ccc(-c3cnc4ccccc4c3)cc2)c1	1%	-15%	x	u	x	x	x	x	x
O=C1NCCCCCN(Cc2cn[nH]c2-c2cccs2)[C@H]2CCC[C@@H]12	i	-29%	i	-9%	1%	x	x	x	x
COc1ccc(C2Cn3nnc(C(=O)N4CCN(C(=O)Cc5cccc(F)c5)CC4)c3CO2)cc1 (configuration not stated)	i	i	i	u	u	22µM*	24µM*	1%	19µM*
CC(C)c1ccc(CNC(=O)C2CCN(c3cc(C(F)(F)F)ncn3)CC2)cc1	-15%	u	i	u	13µM*	24µM*	22µM*	3%	22µM*
O=C(NC1CCN(Cc2cccc(-c3cccs3)c2)CC1)c1ccc(Cl)cc1	4%	-21%	x	u	x	x	x	x	x
O=C(NCc1ccccn1)c1nc2sccn2c1-c1ccc(F)cc1	i	u	x	-22%	x	x	x	x	x
CC(C)NC(=O)N1C2CCC1CN(c1ccc(C(F)(F)F)cc1)C2	3%	u	x	u	x	21µM*	19µM*	0%	15µM*
COCCCNC(=O)c1ccc2nc(-c3cccnc3)oc2c1	-2%[88.5 µM]	u	x	u	x	x	x	x	x
CCC1=C(C(=O)OC)C(c2ccccc2OC)N2C(CC(=O)NCC3CC3)=CSC2=N1 (configuration not stated)	i	-24%	i	u	-19%	x	x	x	x
CC(=O)Nc1ccc(S(=O)(=O)N[C@H]2CO[C@H]3[C@@H]2OC[C@@H]3Nc2nccc(-c3ccco3)n2)cc1	-7%	u	i	25µM*	13µM*	24µM*	24µM*	0%	27µM*
CN(C(=O)c1cnc2n[nH]c(-c3ccccc3)c2n1)c1ccccc1	1%[88.5 µM]	u	i	u	16µM*	31µM*	31µM*	2%[86.2 µM]	20µM*
CC1=C(C(=O)OC(C)C)C(c2ccccc2Cl)N2C(CC(=O)N3CCCC3)=CSC2=N1 (configuration not stated)	i	-14%	i	u	13µM*	24µM*	22µM*	-2%	u
CNC(=O)c1cc(C2CC2)nc2c1c(C1CCN(C(=O)CN(C)C)CC1)nn2C	x	-3%	x	0%	x	x	x	x	x
O=C(N1CCC(Cc2ccccc2)CC1)C1(c2ccc(Cl)cc2)CCOCC1	-28%	u	x	u	x	x	x	x	x
O=C(CCC1CC1)N1CCC(c2cc(Cc3ccccc3)[nH]n2)CC1	i	u	i	u	-27%	-27%	-25%	-12%	-27%
O=C1CC(c2ccccc2)N(C(=O)CC2CCCC2)CCCCCCN1 (configuration not stated)	i	-26%	i	u	5%	x	x	x	x
O=C(Cn1cccc1-c1nc(-c2ccccc2)no1)Nc1cccc(F)c1	-6%	i	i	6%	-2%	x	x	x	x
SMILES	GPT2 inhibitor	NIH3T3 tox	Luciferase inh	HEK cytotox	hNpr1 antagonist	NPR1 antag cnf	Npr2 selectivity	FLuc counter	GloSensor cGMP
CCc1noc(-c2cn(C3CCN(C(=O)c4cccc5[nH]ccc45)CC3)nn2)n1	i	-24%	i	u	-26%	x	x	x	x
Cc1ccc(C(=O)N2CCC(Cc3nc(-c4ccc(F)cc4)no3)CC2)cn1	1%	u	i	u	1.1µM*	1.4µM*	1.9µM*	2%	1.5µM*
O=C(Nc1ccc(C2(C(=O)NCC3CC3)CCCCC2)cc1)C1CC1	5%	-4%	i	-8%	4%	x	x	x	x
Cc1noc(-c2ccn3c(CNC(=O)c4ccccc4Cl)nnc3c2)n1	-15%	u	i	u	-15%	x	x	x	x
O=C(C1CC1)N1CCC(N2C(=O)C3(CCCCC3)C2c2ccccc2)CC1 (configuration not stated)	u	u	i	u	2%	x	x	x	x
Cc1cccc(CNC(=O)c2nnn3cc(C)[nH]c(=O)c23)c1	i	-20%	i	7%	4%	x	x	x	x
Cc1ccc(C)c(NC(=O)C2CCN(c3cc(C(F)(F)F)ncn3)CC2)c1	i	u	i	u	-21%	x	x	x	x

Screening data deposited in PubChem by National Center for Advancing Translational Sciences (NCATS).
